Only a selection was taken, and hits are over-represented in it overall.
Cycloheximide cs – counter-screen hit for Shiga toxin inhibitors, cycloheximide; cell reporter, cycloheximide protein synthesis inhibition counterscreen; max response, %; 300,000 tested, 12% active; AID 2314; in the data active means max response mostly above about 13%, no sharp cut-off; inactive means mostly below about 14%; further: read at 38.3 µM for the half of the compounds with a filed dose; 0% is about no effect
AmpC inh detg – inhibitors of E. coli AmpC beta-lactamase with detergent; Potency, µM (highest dose often 114 µM), without a hit: top-dose activity change, negative = inhibition, most hits filed as inhibitors; 370,000 tested, 0.041% active; AmpC hydrolysis of nitrocefin, absorbance 480 nm, 0.01% Triton; P00811; AID 485294;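 further: potency means the concentration at half of the fitted maximal effect; 0% = no-compound wells and -100% = no-enzyme wells; nearly all actives have a fitted effect of over 25% in size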
Target sequence (P00811 whole entry, looked up): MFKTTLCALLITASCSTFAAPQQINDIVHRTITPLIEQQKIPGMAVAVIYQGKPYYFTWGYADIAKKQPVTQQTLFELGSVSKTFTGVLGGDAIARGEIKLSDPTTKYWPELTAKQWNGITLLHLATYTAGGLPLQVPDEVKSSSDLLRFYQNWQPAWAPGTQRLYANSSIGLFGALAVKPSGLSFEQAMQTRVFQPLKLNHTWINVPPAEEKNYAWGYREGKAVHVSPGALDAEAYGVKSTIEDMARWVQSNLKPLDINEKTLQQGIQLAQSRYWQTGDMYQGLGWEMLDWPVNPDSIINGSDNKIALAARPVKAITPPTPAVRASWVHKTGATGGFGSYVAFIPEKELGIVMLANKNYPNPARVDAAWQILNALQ
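AmpC (5.3 nM in the dispensed reagent) in 20 mM phosphate pH 7.0 with 0.01% (detergent screen) or 0.0001% Triton X-100 was preincubated with compounds for 15 min at room temperature. Nitrocefin was then added from an 800 uM solution, and hydrolysis was followed at 480 nm.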
Shiga toxin inh – inhibitors of Shiga toxin in Vero cells | inhibition, % at 38.7 µM | AID 2315 | 290,000 tested, 9.2% active | Vero cells, Shiga toxin protein synthesis inhibition reporter; in the data active means inhibition mostly above about 28%, no sharp cut-off; inactive means mostly below about 43%; further: 0% is about no effect
AmpC inh no detg – inhibitors of E. coli AmpC beta-lactamase without detergent | P00811 | AmpC nitrocefin hydrolysis, absorbance 480 nm, 0.0001% Triton | 330,000 tested, 0.52% active | AID 485341 | Potency, µM (top dose mostly 57.1 µM), without a hit: at the highest dose activity change, negative = inhibition, actives largely listed as inhibitors;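 further: potency means the concentration at half of the fitted maximal effect; plate controls were no compound for no effect and no enzyme for full effect; nearly all actives have a fitted effect of over 20% in size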
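20 mM phosphate pH 7.0 + 0.01% (detergent screen) or 0.0001% Triton X-100; 5.3 nM AmpC reagent; cpd preinc 15 min RT; nitrocefin (800 uM stock) to start; A480 q20 s × 4 min; Activity was normalised to no-enzyme and no-compound control wells.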
NS1 inh – blocks influenza NS1 protein function; Potency, µM (series often up to 46.1 µM), for inactives: at the highest dose activity, positive = more growth; 270,000 tested, 0.4% active; AID 2326; calls by dose curve; further: potency means the concentration at half of the fitted maximal effect; actives are rising curves; nearly all actives have a fitted effect of over 50% in size
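S. cerevisiae expressing influenza A NS1, grown in glucose, washed, then diluted 1:100 into pH 6.0 -URA galactose medium with 23 nl compound. Growth recovery read as OD600; NS1-free strain serves as control.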
Starred values were filed as active, the others as inactive; [ ] = remark or other dose. Unless noted, the call rests on the fitted dose curve; in most records, active means well fitted curve in the direction sought with a large enough effect; inconclusive means small, poorly fitted or top-dose-only effect, or another doubt; inactive means no such curve, though single readings can be large; an effect the other way counts as inactive or inconclusive.

Results for S=C1NNC2(CC3CC2C2CCCC32)NN1 (stereo not drawn) ?
Cycloheximide cs: 16*; AmpC inh detg: inconclusive; Shiga toxin inh: 22; AmpC inh no detg: -12%[11.4 µM]

What do the screens show for `O=C(Nc1ccc(NC(=O)c2ccco2)nc1)c1ccccn1`?
Cycloheximide cs: 28*; AmpC inh detg: 4%; Shiga toxin inh: 20; AmpC inh no detg: -18%; NS1 inh: -108%

How did COc1ccc(C(=O)CC(c2ccccc2)S(=O)(=O)c2ccc(C)cc2)cc1 (stereo not drawn) do in these assays?
Cycloheximide cs: -3; AmpC inh detg: -7%; Shiga toxin inh: -12; AmpC inh no detg: -27%; NS1 inh: -2%

What do the screens show for `O=C(N/N=C/c1cc([N+](=O)[O-])ccc1O)NC12CC3CC(CC(C3)C1)C2`?
Cycloheximide cs: 73*; AmpC inh detg: inconclusive; Shiga toxin inh: 96*; AmpC inh no detg: -55%; NS1 inh: -1%

Results for CC(C)(C)c1ccc(-c2nnc(SCC(=O)c3ccc4c(c3)OCCO4)o2)cc1 ?
Cycloheximide cs: 9; AmpC inh detg: -2%; Shiga toxin inh: 27; AmpC inh no detg: -18%; NS1 inh: -2%

How did O=C(Nc1ccc(N2CCOCC2)c(Cl)c1)c1ccc(Br)o1 do in these assays?
Cycloheximide cs: 79*; AmpC inh detg: 5%; Shiga toxin inh: 110*; AmpC inh no detg: 2%; NS1 inh: -39%

What do the screens show for `CN1CCN(C(=S)NC(=O)/C=C/c2ccccc2Cl)CC1`?
Cycloheximide cs: 9; AmpC inh detg: 6%; Shiga toxin inh: 27; AmpC inh no detg: -12%; NS1 inh: 1%

What do the screens show for `O=C(Cn1cnc2ccc(Cl)cc2c1=O)c1cccs1`?
Cycloheximide cs: 7; AmpC inh detg: 0%; Shiga toxin inh: -7; AmpC inh no detg: -11%; NS1 inh: -25%

What do the screens show for `O=C(/C=C/c1ccccc1Cl)NC1CCCCC1`?
Cycloheximide cs: 33*; AmpC inh detg: -4%; Shiga toxin inh: 27*; AmpC inh no detg: -13%; NS1 inh: -2%

Results for CCCCc1ccc(NC(=O)C(C)CC)cc1 (stereo not drawn) ?
Cycloheximide cs: 48*; AmpC inh detg: -2%; Shiga toxin inh: 51*; AmpC inh no detg: -4%; NS1 inh: 1%

Results for O=C(/C=C/c1ccc2ccccc2c1)c1ccoc1 ?
Cycloheximide cs: 34*; AmpC inh detg: -4%; Shiga toxin inh: 53*; AmpC inh no detg: 31%; NS1 inh: 2%

What do the screens show for `Cc1ccc2c(c1)-c1c(c(C(=O)N3CCN(c4cc(Cl)ccc4C)CC3)nn1C)CS2`?
AmpC inh detg: -5%

What do the screens show for `Cn1c(=O)n(CCOc2ccccc2Cl)c2ccccc21`?
Cycloheximide cs: 50*; AmpC inh detg: -14%; Shiga toxin inh: 79*; AmpC inh no detg: 127%; NS1 inh: -53%

How did COc1ccc(C(=O)c2cnc[nH]2)cc1 do in these assays?
Cycloheximide cs: -4; AmpC inh detg: 2%; Shiga toxin inh: -3; AmpC inh no detg: -4%; NS1 inh: -1%
